These results are taken from PubChem BioAssay (Tox21).

Each structure is given as a SMILES string. Records with an inconclusive call do not appear. Entries that show only a call come without a potency. Active and inactive are the calls of the source. The call rests on the fitted dose curve; in most records, active means well fitted activation curve with a large enough effect in the repeat runs; inconclusive means weak or mixed curves; inactive means flat fitted curve, though single readings scatter.
Potency means the concentration at half of the fitted maximal effect.

The target in the experiment is Nuclear receptor subfamily 1 group I member 2 (Homo sapiens) (UniProt O75469). Put plainly: Human pregnane X receptor (PXR) activation by small molecules, qHTS assay (AID 1346985). Further: nearly all actives have a fitted effect of over 40% in size. The settings on record: DPX-2 HepG2 CYP3A4-luciferase, 24 h; series mostly up to 38.3 µM. A digest of the protocol: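 DPX-2 cells (HepG2 co-transfected with a PXR response element and a CYP3A4-promoter luciferase construct) were seeded at 2,000 per well, rested 5 hr at 37C, then exposed to DMSO-dissolved compounds for 24 hr. Activation was read as luciferase luminescence.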
For the compound `COc1ccc(C[C@H](C)NC[C@@H](O)c2ccc(O)c(NC=O)c2)cc1`, the Potency result is “inactive”.

Take `CCCCCCCCCCCCCCCC(=O)OCC(COC(=O)CCCCCCCCCCCCCCC)OC(=O)CCCCCCCCCCCCCCC`: the Potency entry was “inactive”.

For `CCOC(=O)[C@H](CS)NCCN[C@@H](CS)C(=O)OCC`, the Potency entry is “inactive”.

Regarding `CCN(CC)CCOCCOC(=O)C(CC)(CC)c1ccccc1`, the Potency was 15.8 µM (active).

Turning to `CC(=O)N(CC(C)C(=O)O)c1c(I)cc(I)c(N)c1I` (configuration not stated), the Potency result is “inactive”.

For `O=C(O)c1ccc(NC(=O)[C@H](Cc2ccc(O)cc2)NC(=O)c2ccccc2)cc1`, the Potency entry was “inactive”.

Consider `Clc1cc(Cl)c(OCC#CI)cc1Cl`, for which the Potency entry was “inactive”.

With `CC(=O)Nc1ccc(OC(=O)c2ccccc2O)cc1`, the Potency entry is “inactive”.

Take `FC(F)(F)C(F)(F)C(F)(F)C(F)(F)C(F)(F)C(F)(F)F`: the Potency result was “inactive”.

Regarding `O=C(OC[C@H]1O[C@](O)(COC(=O)c2cccnc2)[C@@H](OC(=O)c2cccnc2)[C@@H]1OC(=O)c1cccnc1)c1cccnc1`, the Potency result was “inactive”.

On to `CCC(Cc1c(I)cc(I)c(O)c1I)C(=O)O` (configuration not stated), for which the Potency entry is “inactive”.

Turning to `CCCCCCCCCCCCOCCCN`, the Potency result is “inactive”.

In the case of `C=CCOc1ccc(CC(=O)O)cc1Cl`, the Potency entry is “inactive”.

`O=P(O)(O)OC[C@H]1O[C@](O)(COP(=O)(O)O)[C@@H](O)[C@@H]1O`: the Potency entry is “inactive”.

For the compound `CC(=O)O[C@]1(C(C)=O)CC[C@H]2[C@@H]3CCC4=CC(=O)CC[C@]4(C)[C@@]3(F)[C@@H](O)C[C@@]21C`, the Potency result is “inactive”.

For the compound `CCN(CC)CCC(=O)N1c2ccccc2Sc2ccc(C(F)(F)F)cc21`, the Potency was 6.31 µM (active).

Turning to `CCCCC(=O)N(Cc1ccc(-c2ccccc2-c2nn[nH]n2)cc1)[C@@H](C(=O)O)C(C)C`, the Potency result is “inactive”.
